Only some compounds are listed: those with a hit (about 3.6% of all), similar ones and a draw of the others.
Wnt bcat act – Wnt/beta-catenin pathway activation | Wnt/beta-catenin reporter cell assay, activator, plate reader | activation, % at 9.35 µM | actives 1.2% (n = 300,000); in the data active = activation above about 30%, passing the limit was not always enough; inconclusive = no clear call, values can overlap the other calls;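 note: 0% = neutral control wells and 100% = positive control wells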
APOBEC3G inh – inhibitors of human APOBEC3G DNA deaminase; recombinant A3G, ssDNA deamination FAM/TAMRA fluorescence; inhibition, % at 20 µM; actives 0.28% (n = 330,000); AID 493012;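 active = inhibition of at least 40% at 20 µM, with no more than 30% in the related APOBEC3A deaminase screen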;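 note: plate controls were DMSO wells with A3G for no effect and wells lacking A3G enzyme for full effect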
Target sequence (Q9HC16 whole entry, looked up): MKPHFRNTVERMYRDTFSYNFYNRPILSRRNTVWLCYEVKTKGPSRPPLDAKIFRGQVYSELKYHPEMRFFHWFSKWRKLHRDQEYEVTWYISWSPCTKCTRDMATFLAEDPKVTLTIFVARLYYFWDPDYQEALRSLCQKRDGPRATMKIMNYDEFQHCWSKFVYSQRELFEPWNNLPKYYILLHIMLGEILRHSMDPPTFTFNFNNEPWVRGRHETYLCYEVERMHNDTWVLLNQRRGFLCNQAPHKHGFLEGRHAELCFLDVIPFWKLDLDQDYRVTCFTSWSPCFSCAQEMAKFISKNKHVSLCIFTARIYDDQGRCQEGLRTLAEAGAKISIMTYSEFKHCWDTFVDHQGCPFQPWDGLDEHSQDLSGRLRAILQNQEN
A3A deaminase – blocks human APOBEC3A ssDNA deamination | P31941 | AID 493011 | inhibition, % at 20 µM | recombinant A3A, FAM/TAMRA ssDNA deamination fluorescence | actives 0.41% (n = 330,000);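 active = at least 40% inhibition at 20 µM here, with at most 30% in a related deaminase screen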;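 note: plate controls were A3A with DMSO for no effect and wells lacking A3A enzyme for full effect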
PHOSPHO1 block – PHOSPHO1 (human) inhibition; Q8TCT1; recombinant PHOSPHO1, absorbance phosphatase assay; inhibition, % at 13.3 µM; actives 1.1% (n = 290,000); AID 1565; in the data active = inhibition above about 60%
esBAF inh – blocks esBAF chromatin remodeling in mouse ES cells; actives 2% (n = 350,000); reporter increase, % at 12.5 µM; Bmi1-luciferase knock-in reporter, 24 h; 100% = twice the neutral-well signal; in the data active = activation above about 40%; inconclusive = no clear call, values can overlap the other calls;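 note: 0% = median of the plate's neutral control wells and 100% = double that signal; a rise in the Bmi1 reporter signal indicates esBAF inhibition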
MITF act – activators of MITF-driven TRPM1 promoter activity in SK-MEL-5 cells. activation, % at 12.5 µM. SK-MEL-5 TRPM1-promoter luciferase, 24 h; % of positive control, neutral wells = 0. actives 0.75% (n = 300,000);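 active = mean activation of at least 80% with every replicate also reaching 80%; inconclusive = mean reaches 80% but some replicate falls short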;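 note: 0% = neutral control wells and 100% = parthenolide positive control wells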
Numbers without * were called inactive; ? = inconclusive; . = no result shown.

SMILES | Wnt bcat act | APOBEC3G inh | A3A deaminase | PHOSPHO1 block | esBAF inh | MITF act
CO[C@H]1CN(C)C(=O)c2cc(NS(=O)(=O)CC(F)(F)F)ccc2OC[C@H](C)N(C(=O)c2ccc3c(c2)OCO3)C[C@@H]1C | . | . | . | . | -2 | .
Cc1cc2nc3s/c(=C/c4ccc(-c5ccccc5C(=O)O)o4)c(=O)n3c2cc1C | 4 | 4 | 16 | 46 | 12 | -4
C[C@@H]1CCCCO[C@@H](CN(C)S(=O)(=O)c2ccc(Cl)cc2)[C@H](C)CN([C@@H](C)CO)C(=O)c2cc(NC(=O)Nc3cccc4ccccc34)ccc2O1 | . | . | . | . | -3 | .
CCOc1cccc(C2C(C(=O)c3ccco3)=C(O)C(=O)N2c2nnc(C)s2)c1 (stereo not drawn) | 90* | 2 | -2 | . | 12 | 8
COCC#Cc1ccc2c(c1)O[C@H](CN(C)C(=O)Nc1ccc(OC)cc1)[C@@H](C)CN([C@H](C)CO)S2(=O)=O | . | . | . | . | -7 | .
O=C(NNC(=S)NC(=O)c1ccccc1[N+](=O)[O-])c1ccccc1O | -6 | 1 | -4 | -16 | . | 14
Cc1cc(C(=O)COc2ncnc3sccc23)c(C)n1C | . | -1 | 1 | -18 | 55* | 55
O=C(NC(=S)NCCc1ccccc1)c1ccccc1 | 7 | -1 | 6 | 34 | 67* | 37
Cn1c(NC(=O)c2ccccc2F)c(-c2cccs2)c(=O)c2ccccc21 | 33* | 2 | 3 | 32 | . | -3
Cc1ccc(S(=O)(=O)N(C)C[C@@H]2Oc3c(NC(=O)NC4CCCCC4)cccc3C(=O)N([C@H](C)CO)C[C@@H]2C)cc1 | . | . | . | . | 22 | .
NC(=O)COC(=O)CCCc1c[nH]c2ccccc12 | . | -2 | 2 | -56 | -5 | -9
COc1ccc(C(=O)/C=C/c2cc(C(=O)O)cc3c2OCOC3)c(O)c1 | 0 | -2 | 9 | 15 | 59* | -6
Cc1nn(-c2ccc(N3CCCCC3)nn2)c(C)c1CCC(=O)Nc1ccc(F)c(F)c1 | 14 | 3 | 1 | -10 | 55* | 60
CN1CCN(Cc2cc(Cl)c3cccnc3c2OC(=O)c2cccs2)CC1 | 62* | 0 | -2 | 18 | . | -29
CC=Cc1ccc2n(c1=O)C[C@H]1[C@H](CO)[C@@H](C(=O)NCC3CC3)N(CCC(F)(F)F)[C@@H]21 (mixture of isomers) | . | . | . | . | 0 | .
C[C@@H]1CN([C@@H](C)CO)S(=O)(=O)c2ccc(C#CC3(O)CCCC3)cc2O[C@H]1CN(C)C(=O)Nc1ccccc1 | . | . | . | . | 0 | .
C[C@H](CO)N1C[C@H](C)[C@H](CN(C)C(=O)CCCN(C)C)OCCCC[C@H](C)Oc2ccc(NC(=O)C3CCCCC3)cc2C1=O | . | . | . | . | -3 | .
COc1ccc(-c2cc(-c3ccc(OC)cc3)nc(-c3ccc4c(c3)NC(=O)CO4)c2)cc1 | -2 | -1 | -2 | -15 | -1 | 8
CO[C@H]1CN(C)C(=O)c2cc(NS(=O)(=O)c3ccc(C)cc3)ccc2OC[C@@H](C)NC[C@H]1C | . | . | . | . | 4 | .
CCCNC(=O)C[C@H]1C[C@H]2c3cc(NS(=O)(=O)c4cccc(OC)c4)ccc3O[C@H]2[C@@H](CO)O1 | . | . | . | . | 2 | .
Nc1c(C(=O)N/N=C/c2cccnc2)cnn1-c1ccccc1 | 20 | -4 | 4 | -18 | . | 31
O=C(NCc1cnn(-c2ccc(F)cc2)c1)C1CCC(=O)N(C2CC2)C1 (stereo not drawn) | -2 | -5 | -5 | 61* | 2 | -1
Cc1ccc(CN2C(=O)N/C(=C/c3ccc(-c4ccc(C(=O)O)cc4)o3)C2=O)cc1 | 7 | 2 | 22 | -2 | . | -3
CC(C)CC(=O)N/C(N)=N/c1nc2ccccc2o1 | 53* | -7 | -4 | 27 | 75* | 86*
Nc1ccccc1C(=O)NN=Cc1cccc([N+](=O)[O-])c1 | 39* | . | . | . | ? | .
SMILES | Wnt bcat act | APOBEC3G inh | A3A deaminase | PHOSPHO1 block | esBAF inh | MITF act
O=C(C[C@H]1CC[C@@H]2[C@H](COC[C@@H](O)CN2C(=O)c2ccncc2)O1)NCc1cc(F)cc(F)c1 | . | . | . | . | -4 | .
CCOC(=O)CSc1nc2cc(OCC)ccc2cc1C#N | . | 4 | -1 | -14 | 62* | .
O=C(NCc1ccc2c(c1)OCO2)C1CC(=O)N(C2CCCC2)C1 (stereo not drawn) | . | -2 | -7 | 64* | -7 | -6
CCCn1cnc2cc(NCc3ccc(Br)cc3)ccc21 | 2 | -4 | -2 | 32 | 52* | 46
O=C(Nc1cccc2ccccc12)c1ccc(F)cc1 | 7 | -1 | -1 | 2 | 35 | 19
O=C(Nc1sc2c(c1C(=O)O)CCCC2)c1cccc(Cl)c1 | 26 | -6 | -2 | 18 | 73* | 3
CCCn1c(SCC(=O)c2cc(C)c(C)cc2C)n[nH]c1=O | . | -1 | 0 | 97* | . | 12
Cc1cccc(OCC(=O)Nc2cccc(O)c2)c1 | 34* | 1 | 7 | -3 | 23 | .

Screens: PubChem, several laboratories
